# Source: the supplement of paper PMC10037445
# “And” between values parts separate entries of the source, which are not always exact repeats. Equal values may be shown once. Over roughly 2,900 compounds, “NF-kB SEAP reporter activity, fold change vs agonist alone” has its median near 0.99; the highest 2% begin near 2.6. Many of the other results were omitted from the sample, so the highest values are more common in it than they were.
# Legend:
# RAW-Dual [1] = assay: NF-kB SEAP reporter activity, fold change vs agonist alone; higher = enhanced NF-kB activity; conditions: library stock concentration (final ~1000-fold dilution): 10 mM
# Method in brief: (§1)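 After 50 nL of library stock was delivered by pin tool to RAW-Dual macrophages (50,000 cells/well, DMEM, 384-well plates), a PRR agonist was added 1 h later and the plates were kept at 37 °C, 5% CO2. Twenty hours later, IRF was read from supernatant by QuantiLuc luminescence and NF-κB by QuantiBlue absorbance at 620 nm. Reporter activity is stated as fold change over agonist-alone wells. Wells with IncuCyte confluency under 70% of agonist controls in both mask sets were counted as cytotoxic.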
# RAW-Dual [2] = assay: NF-kB SEAP reporter activity, fold change vs agonist alone; cytotoxicity flag (confluency mask): not cytotoxic; higher = enhanced NF-kB activity
# Method in brief: as §1
# RAW-Dual [3] = assay: NF-kB SEAP reporter activity, fold change vs agonist alone; cytotoxicity flag (confluency mask): cytotoxic (confluency <70% of control); higher = enhanced NF-kB activity
# Method in brief: as §1
# [4] = cytotoxicity flag (confluency mask): not cytotoxic, agonist: Imiquimod (TLR7) […]
# [5] = cytotoxicity flag (confluency mask): not cytotoxic, agonist: MPLA (TLR4) […]
# [6] = agonist: ODN 1826 (TLR9) 0.5 ug/mL
# [7] = agonist: Pam2CSK4 (TLR2/6) 0.1 ug/mL
# [8] = agonist: Pam3CSK4 (TLR2/1) 0.1 ug/mL
smiles,measurement,setting,value
CC(=O)N1CCC(Nc2cc(C(=O)NCC(O)CN3CCc4ccccc4C3)ncn2)CC1 (stereo unspecified),NF-kB SEAP reporter activity,RAW-Dual [1]; [4],0.92
same,NF-kB SEAP reporter activity,RAW-Dual [1]; [5],1.03
Cc1cc(N=Nc2ccc3c(c2)CCC(=O)N3)c(N)cc1O (library stock concentration (final ~1000-fold dilution): 10 mM),NF-kB SEAP reporter activity,RAW-Dual [2]; agonist: LPS (TLR4) 0.1 ug/mL,1.42
same,NF-kB SEAP reporter activity,RAW-Dual [2]; [6],1.33
same,NF-kB SEAP reporter activity,RAW-Dual [2]; [7],0.692
same,NF-kB SEAP reporter activity,RAW-Dual [2]; [8],1.22
O=C(O)C1=C/C(=N\Nc2ccc(S(=O)(=O)Nc3ccccn3)cc2)C=CC1=O (library stock concentration (final ~1000-fold dilution): 10 mM),NF-kB SEAP reporter activity,RAW-Dual [2]; agonist: LPS (TLR4) 0.1 ug/mL,1.65
same,NF-kB SEAP reporter activity,RAW-Dual [2]; [6],1.26
same,NF-kB SEAP reporter activity,RAW-Dual [2]; [7],0.969
same,NF-kB SEAP reporter activity,RAW-Dual [2]; [8],0.851
CCC(=O)OC1CC(=O)OC(C)C/C=C/C=C/C(O)C(C)CC(CC=O)C(OC2OC(C)C(OC3CC(C)(O)C(OC(=O)CC)C(C)O3)C(N(C)C)C2O)C1OC (stereo unspecified),NF-kB SEAP reporter activity,RAW-Dual [1]; [4],0.961
same,NF-kB SEAP reporter activity,RAW-Dual [1]; [5],1.07
CCC(=O)OC1CC(=O)OC(C)C/C=C/C=C/C(O)C(C)CC(CC=O)C(OC2OC(C)C(OC3CC(C)(O)C(OC(=O)CC)C(C)O3)C(N(C)C)C2O)C1OC (stereo unspecified) (library stock concentration (final ~1000-fold dilution): 10 mM),NF-kB SEAP reporter activity,RAW-Dual [2]; agonist: LPS (TLR4) 0.1 ug/mL,0.93
same,NF-kB SEAP reporter activity,RAW-Dual [2]; [6],1.02
same,NF-kB SEAP reporter activity,RAW-Dual [2]; [7],1.06
same,NF-kB SEAP reporter activity,RAW-Dual [2]; [8],1.21
O=C(c1ccccc1)C(O)O (library stock concentration (final ~1000-fold dilution): 10 mM),NF-kB SEAP reporter activity,RAW-Dual [2]; agonist: LPS (TLR4) 0.1 ug/mL,1.12
same,NF-kB SEAP reporter activity,RAW-Dual [2]; [6],1.04
same,NF-kB SEAP reporter activity,RAW-Dual [2]; [7],1.14
same,NF-kB SEAP reporter activity,RAW-Dual [2]; [8],1.07
O=C(O)C1=C/C(=N\Nc2ccc(S(=O)(=O)Nc3ccccn3)cc2)C=CC1=O,NF-kB SEAP reporter activity,RAW-Dual [1]; [4],1.07
same,NF-kB SEAP reporter activity,RAW-Dual [1]; [5],1.31
Cc1cc(N=Nc2ccc(S(=O)(=O)Nc3ccccn3)cc2)c(N)cc1O,NF-kB SEAP reporter activity,RAW-Dual [1]; [4],1.38
same,NF-kB SEAP reporter activity,RAW-Dual [1]; [5],2.48
Cc1cc(N=Nc2ccc3c(c2)CCC(=O)N3)c(N)cc1O,NF-kB SEAP reporter activity,RAW-Dual [1]; [4],1.35
same,NF-kB SEAP reporter activity,RAW-Dual [1]; [5],1.77
Cc1cc(N=Nc2ccc(S(=O)(=O)Nc3ccccn3)cc2)c(N)cc1O (library stock concentration (final ~1000-fold dilution): 10 mM),NF-kB SEAP reporter activity,RAW-Dual [2]; agonist: LPS (TLR4) 0.1 ug/mL,3.77
same,NF-kB SEAP reporter activity,RAW-Dual [2]; [6],2.32
same,NF-kB SEAP reporter activity,RAW-Dual [2]; [7],0.966
same,NF-kB SEAP reporter activity,RAW-Dual [2]; [8],2.13
O=C(c1ccccc1)C(O)O,NF-kB SEAP reporter activity,RAW-Dual [1]; [5],1.19
COc1ccc2c(c1O)-c1c(O)c(OC)cc3c1C(C2)[N+](C)(C)CC3 (stereo unspecified) (library stock concentration (final ~1000-fold dilution): 10 mM),NF-kB SEAP reporter activity,RAW-Dual [2]; agonist: LPS (TLR4) 0.1 ug/mL,1.1 and 1.18
same,NF-kB SEAP reporter activity,RAW-Dual [2]; [6],0.935 and 1.11
same,NF-kB SEAP reporter activity,RAW-Dual [2]; [7],1.01 and 1.08
same,NF-kB SEAP reporter activity,RAW-Dual [2]; [8],0.967 and 1.08
CC(C)(NS(=O)(=O)c1ccc2c(Cl)cnc(NC(=N)N)c2c1)C(=O)O.Cl (library stock concentration (final ~1000-fold dilution): 10 mM),NF-kB SEAP reporter activity,RAW-Dual [2]; agonist: LPS (TLR4) 0.1 ug/mL,1.1
same,NF-kB SEAP reporter activity,RAW-Dual [2]; [6],1.01
same,NF-kB SEAP reporter activity,RAW-Dual [2]; [7],0.913
same,NF-kB SEAP reporter activity,RAW-Dual [2]; [8],0.764
CC(C)(NS(=O)(=O)c1ccc2c(Cl)cnc(NC(=N)N)c2c1)C(=O)O.Cl,NF-kB SEAP reporter activity,RAW-Dual [1]; [4],0.99
same,NF-kB SEAP reporter activity,RAW-Dual [1]; [5],0.923
Cl.Nc1ncccc1-c1nc2ccc(-c3ccccc3)nc2n1-c1ccc(C2(N)CCC2)cc1,NF-kB SEAP reporter activity,"RAW-Dual [1]; cytotoxicity flag (confluency mask): cytotoxic (confluency <70% of control), agonist: Imiquimod (TLR7) […]",1.7
same,NF-kB SEAP reporter activity,"RAW-Dual [1]; cytotoxicity flag (confluency mask): cytotoxic (confluency <70% of control), agonist: MPLA (TLR4) […]",1.8
Cl.Nc1ncccc1-c1nc2ccc(-c3ccccc3)nc2n1-c1ccc(C2(N)CCC2)cc1 (library stock concentration (final ~1000-fold dilution): 10 mM),NF-kB SEAP reporter activity,RAW-Dual [3]; agonist: LPS (TLR4) 0.1 ug/mL,0.954
same,NF-kB SEAP reporter activity,RAW-Dual [3]; [6],0.218
same,NF-kB SEAP reporter activity,RAW-Dual [3]; [7],0.921
same,NF-kB SEAP reporter activity,RAW-Dual [3]; [8],1.38
COc1cc2c(cc1OC)C1CC(OC(=O)C(N)C(C)C)C(CC(C)C)CN1CC2.Cc1ccc(S(=O)(=O)O)cc1.Cc1ccc(S(=O)(=O)O)cc1 (stereo unspecified) (library stock concentration (final ~1000-fold dilution): 10 mM),NF-kB SEAP reporter activity,RAW-Dual [2]; agonist: LPS (TLR4) 0.1 ug/mL,1.11
same,NF-kB SEAP reporter activity,RAW-Dual [2]; [6],0.207
same,NF-kB SEAP reporter activity,RAW-Dual [2]; [7],0.856
same,NF-kB SEAP reporter activity,RAW-Dual [2]; [8],0.889
COc1cc2c(cc1OC)C1CC(OC(=O)C(N)C(C)C)C(CC(C)C)CN1CC2.Cc1ccc(S(=O)(=O)O)cc1.Cc1ccc(S(=O)(=O)O)cc1 (stereo unspecified),NF-kB SEAP reporter activity,RAW-Dual [1]; [4],1.07
same,NF-kB SEAP reporter activity,RAW-Dual [1]; [5],1.11
CC1CCN(C(=O)CC#N)CC1N(C)c1ncnc2[nH]ccc12 (stereo unspecified) (library stock concentration (final ~1000-fold dilution): 10 mM),NF-kB SEAP reporter activity,RAW-Dual [2]; agonist: LPS (TLR4) 0.1 ug/mL,0.799
same,NF-kB SEAP reporter activity,RAW-Dual [2]; [6],1.27
same,NF-kB SEAP reporter activity,RAW-Dual [2]; [7],1.33
same,NF-kB SEAP reporter activity,RAW-Dual [2]; [8],1.51
CC1CCN(C(=O)CC#N)CC1N(C)c1ncnc2[nH]ccc12 (stereo unspecified),NF-kB SEAP reporter activity,RAW-Dual [1]; [4],1.31
same,NF-kB SEAP reporter activity,RAW-Dual [1]; [5],1.05
CC(=O)OC1CCC2(C)C(=CCC3C2CCC2(C)C(c4cccnc4)=CCC32)C1 (stereo unspecified),NF-kB SEAP reporter activity,RAW-Dual [1]; [4],1.12
same,NF-kB SEAP reporter activity,RAW-Dual [1]; [5],1.05
CC(=O)OC1CCC2(C)C(=CCC3C2CCC2(C)C(c4cccnc4)=CCC32)C1 (stereo unspecified) (library stock concentration (final ~1000-fold dilution): 10 mM),NF-kB SEAP reporter activity,RAW-Dual [2]; agonist: LPS (TLR4) 0.1 ug/mL,0.898
same,NF-kB SEAP reporter activity,RAW-Dual [2]; [6],1.06
same,NF-kB SEAP reporter activity,RAW-Dual [2]; [7],0.97
same,NF-kB SEAP reporter activity,RAW-Dual [2]; [8],1.97
COc1cc2oc(=O)ccc2c(OC)c1CC(O)C(C)(C)O (stereo unspecified),NF-kB SEAP reporter activity,RAW-Dual [1]; [4],0.936
same,NF-kB SEAP reporter activity,RAW-Dual [1]; [5],0.984
COc1cc2oc(=O)ccc2c(OC)c1CC(O)C(C)(C)O (stereo unspecified) (library stock concentration (final ~1000-fold dilution): 10 mM),NF-kB SEAP reporter activity,RAW-Dual [2]; agonist: LPS (TLR4) 0.1 ug/mL,1.11
same,NF-kB SEAP reporter activity,RAW-Dual [2]; [6],0.972
same,NF-kB SEAP reporter activity,RAW-Dual [2]; [7],1.08
same,NF-kB SEAP reporter activity,RAW-Dual [2]; [8],1.38
